In the supplement of paper PMC10849652:
About 8,800 targets were measured; listed, in parts, are those with a hit and a random draw of the rest. About 0.5% of all pairs of compound and target were hits. A number with no mark means an inactive call.

Columns and labels:
Test in all cases: log2 fold change, soluble protein after heating vs DMSO (PISA); higher = thermal stabilisation; K562 lysate, 10 uM; active = over 0.2 and 3.5 SD of the protein, either way, in both replicates (recomputed)
alvocidib = compound: CN1CC[C@H](c2c(O)cc(O)c3c(=O)cc(-c4ccccc4Cl)oc23)[C@H](O)C1 [alvocidib]
Summary of the method: (§1)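 The values are log-two fold changes in thermal stability compared with solvent controls and come from duplicates. They were obtained by TMTpro 16plex LC-MS/MS, with channel sums equalised, on the supernatant after 21,000xg for 90 min. That supernatant came from crude K562 extract at 1 mg/mL protein treated with 10 μM compound for 30 min, heated for 3 min across 48°C-58°C, pooled and brought to 0.5% NP-40 at 4°C.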

Tubastatin A = compound: CN1CCc2c(c3ccccc3n2Cc2ccc(C(=O)NO)cc2)C1 [Tubastatin A]
Summary of the method: as §1

[1] = compound: CNC(=O)C1=CC=CC=C1NC2=NC(=NC=C2Cl)NC3=C(C=C(C=C3)N4CCOCC4)OC
Summary of the method: as §1

defactinib = compound: CNC(=O)c1ccc(Nc2ncc(C(F)(F)F)c(NCc3nccnc3N(C)S(C)(=O)=O)n2)cc1 [defactinib]
Summary of the method: as §1

[2] = compound: CNc1nc(-c2ccc3c(N)n[nH]c3c2)cc(N2C[C@@H](C(=O)NC3CCCCC3)CC[C@H]2C)n1
Summary of the method: as §1

encorafenib = compound: COC(=O)N[C@@H](C)CNc1nccc(-c2cn(C(C)C)nc2-c2cc(Cl)cc(NS(C)(=O)=O)c2F)n1 [encorafenib]
Summary of the method: as §1

[3] = compound: COC(=O)[C@H](CCSC)NC(=O)C1=C(C=C(C=C1)NC[C@H](CS)N)C2=CC=CC=C2
Summary of the method: as §1

alisertib = compound: COc1cc(Nc2ncc3c(n2)-c2ccc(Cl)cc2C(c2c(F)cccc2OC)=NC3)ccc1C(=O)O [alisertib]
Summary of the method: as §1

[4] = compound: COc1cc2nc(-c3cc(F)ccc3O)nc(N[C@@H]3CNC[C@H]3C(C)(C)O)c2cc1OC
Summary of the method: as §1

gefitinib = compound: COc1cc2ncnc(Nc3ccc(F)c(Cl)c3)c2cc1OCCCN1CCOCC1 [gefitinib]
Summary of the method: as §1

Chain of UniProt P67870 (P67870 whole entry, looked up): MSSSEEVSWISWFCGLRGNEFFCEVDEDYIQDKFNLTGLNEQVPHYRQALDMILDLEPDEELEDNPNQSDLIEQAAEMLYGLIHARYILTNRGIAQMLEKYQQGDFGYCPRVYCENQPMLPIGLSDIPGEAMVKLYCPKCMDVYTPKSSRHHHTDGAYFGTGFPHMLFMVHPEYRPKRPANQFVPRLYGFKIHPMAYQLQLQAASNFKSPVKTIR
Chain of UniProt Q9NRF8 (Q9NRF8 whole entry, looked up): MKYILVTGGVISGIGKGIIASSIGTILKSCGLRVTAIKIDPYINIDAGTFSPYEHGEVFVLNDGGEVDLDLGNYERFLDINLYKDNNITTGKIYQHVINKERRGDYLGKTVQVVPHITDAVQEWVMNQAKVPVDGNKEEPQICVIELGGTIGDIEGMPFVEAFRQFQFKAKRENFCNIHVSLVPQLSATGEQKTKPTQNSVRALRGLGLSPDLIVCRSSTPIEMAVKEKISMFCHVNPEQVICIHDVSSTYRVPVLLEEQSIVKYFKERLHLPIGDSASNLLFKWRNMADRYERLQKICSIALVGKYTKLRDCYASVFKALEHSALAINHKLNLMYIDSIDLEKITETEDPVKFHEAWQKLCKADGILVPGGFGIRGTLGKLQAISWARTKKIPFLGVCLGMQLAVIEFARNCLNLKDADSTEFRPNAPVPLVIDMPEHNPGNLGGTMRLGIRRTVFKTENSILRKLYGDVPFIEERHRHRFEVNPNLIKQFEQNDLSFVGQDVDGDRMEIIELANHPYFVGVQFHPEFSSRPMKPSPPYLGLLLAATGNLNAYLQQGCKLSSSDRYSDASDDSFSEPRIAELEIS
Chain of UniProt Q9NZN8 (Q9NZN8 whole entry, looked up): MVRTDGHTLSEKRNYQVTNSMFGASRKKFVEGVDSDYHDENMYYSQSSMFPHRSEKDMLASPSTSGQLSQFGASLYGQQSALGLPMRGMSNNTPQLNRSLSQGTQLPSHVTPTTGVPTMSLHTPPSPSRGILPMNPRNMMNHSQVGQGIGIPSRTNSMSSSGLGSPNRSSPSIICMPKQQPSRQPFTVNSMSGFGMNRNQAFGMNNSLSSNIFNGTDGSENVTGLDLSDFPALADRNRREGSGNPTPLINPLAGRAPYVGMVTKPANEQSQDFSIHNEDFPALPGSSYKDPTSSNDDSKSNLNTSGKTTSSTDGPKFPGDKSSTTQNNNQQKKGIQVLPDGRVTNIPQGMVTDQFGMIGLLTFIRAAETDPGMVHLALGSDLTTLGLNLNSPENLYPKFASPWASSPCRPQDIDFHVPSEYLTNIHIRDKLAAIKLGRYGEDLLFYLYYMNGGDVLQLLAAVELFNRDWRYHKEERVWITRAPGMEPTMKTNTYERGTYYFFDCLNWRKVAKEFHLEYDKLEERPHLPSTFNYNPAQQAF
Chain of UniProt P39880 (P39880 whole entry, looked up): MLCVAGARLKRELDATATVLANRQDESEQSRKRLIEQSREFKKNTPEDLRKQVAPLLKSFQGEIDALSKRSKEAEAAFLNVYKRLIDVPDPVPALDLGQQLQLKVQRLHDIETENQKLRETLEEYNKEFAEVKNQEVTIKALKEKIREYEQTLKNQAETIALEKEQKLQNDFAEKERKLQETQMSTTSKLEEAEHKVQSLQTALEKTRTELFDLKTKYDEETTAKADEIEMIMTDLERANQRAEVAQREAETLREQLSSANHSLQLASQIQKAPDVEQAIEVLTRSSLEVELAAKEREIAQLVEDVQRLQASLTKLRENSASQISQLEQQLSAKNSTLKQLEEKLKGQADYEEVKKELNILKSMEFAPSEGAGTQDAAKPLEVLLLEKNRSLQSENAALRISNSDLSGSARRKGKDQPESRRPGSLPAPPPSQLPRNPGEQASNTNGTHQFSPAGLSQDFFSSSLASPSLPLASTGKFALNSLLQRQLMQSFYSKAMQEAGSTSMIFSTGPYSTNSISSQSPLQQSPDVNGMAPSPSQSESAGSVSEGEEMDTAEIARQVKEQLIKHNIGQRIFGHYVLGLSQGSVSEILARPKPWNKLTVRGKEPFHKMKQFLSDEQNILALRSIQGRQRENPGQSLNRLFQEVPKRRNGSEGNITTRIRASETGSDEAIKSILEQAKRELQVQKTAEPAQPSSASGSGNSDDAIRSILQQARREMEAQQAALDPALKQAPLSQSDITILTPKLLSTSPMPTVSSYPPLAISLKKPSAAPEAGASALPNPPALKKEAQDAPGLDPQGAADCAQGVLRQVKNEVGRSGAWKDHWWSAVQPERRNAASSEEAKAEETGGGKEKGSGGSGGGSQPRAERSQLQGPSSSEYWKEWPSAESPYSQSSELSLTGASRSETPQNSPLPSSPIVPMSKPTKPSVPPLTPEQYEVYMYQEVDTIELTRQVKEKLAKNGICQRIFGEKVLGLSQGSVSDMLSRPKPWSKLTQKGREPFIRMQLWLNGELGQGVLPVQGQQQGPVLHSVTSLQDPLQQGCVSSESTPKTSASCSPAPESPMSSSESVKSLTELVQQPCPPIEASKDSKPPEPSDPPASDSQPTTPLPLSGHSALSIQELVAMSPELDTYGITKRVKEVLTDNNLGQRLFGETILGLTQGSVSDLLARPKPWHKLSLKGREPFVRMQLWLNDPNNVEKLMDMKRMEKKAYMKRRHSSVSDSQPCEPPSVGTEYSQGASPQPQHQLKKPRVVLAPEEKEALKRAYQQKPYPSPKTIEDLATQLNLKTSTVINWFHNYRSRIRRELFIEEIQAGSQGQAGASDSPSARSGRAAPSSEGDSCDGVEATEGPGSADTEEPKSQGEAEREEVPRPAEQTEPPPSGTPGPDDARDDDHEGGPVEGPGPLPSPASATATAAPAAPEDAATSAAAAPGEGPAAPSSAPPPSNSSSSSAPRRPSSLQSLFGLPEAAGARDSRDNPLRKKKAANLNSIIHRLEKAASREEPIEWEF
Chain of UniProt Q96KC8 (Q96KC8 whole entry, looked up): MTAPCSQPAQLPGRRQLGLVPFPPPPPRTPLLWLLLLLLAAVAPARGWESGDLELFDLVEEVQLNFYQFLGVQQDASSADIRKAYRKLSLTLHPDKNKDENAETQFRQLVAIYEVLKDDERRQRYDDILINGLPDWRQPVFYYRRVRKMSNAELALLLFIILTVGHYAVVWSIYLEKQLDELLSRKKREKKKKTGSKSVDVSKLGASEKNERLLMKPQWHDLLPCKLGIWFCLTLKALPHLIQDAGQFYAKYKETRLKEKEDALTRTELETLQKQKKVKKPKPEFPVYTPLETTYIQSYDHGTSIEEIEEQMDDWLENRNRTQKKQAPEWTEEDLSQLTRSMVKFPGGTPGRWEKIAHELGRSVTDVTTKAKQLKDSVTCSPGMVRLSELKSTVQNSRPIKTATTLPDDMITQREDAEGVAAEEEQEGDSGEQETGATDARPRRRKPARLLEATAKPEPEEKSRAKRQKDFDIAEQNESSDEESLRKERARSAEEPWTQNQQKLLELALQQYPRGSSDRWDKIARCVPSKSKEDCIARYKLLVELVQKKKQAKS
Chain of UniProt Q9NPI6 (Q9NPI6 whole entry, looked up): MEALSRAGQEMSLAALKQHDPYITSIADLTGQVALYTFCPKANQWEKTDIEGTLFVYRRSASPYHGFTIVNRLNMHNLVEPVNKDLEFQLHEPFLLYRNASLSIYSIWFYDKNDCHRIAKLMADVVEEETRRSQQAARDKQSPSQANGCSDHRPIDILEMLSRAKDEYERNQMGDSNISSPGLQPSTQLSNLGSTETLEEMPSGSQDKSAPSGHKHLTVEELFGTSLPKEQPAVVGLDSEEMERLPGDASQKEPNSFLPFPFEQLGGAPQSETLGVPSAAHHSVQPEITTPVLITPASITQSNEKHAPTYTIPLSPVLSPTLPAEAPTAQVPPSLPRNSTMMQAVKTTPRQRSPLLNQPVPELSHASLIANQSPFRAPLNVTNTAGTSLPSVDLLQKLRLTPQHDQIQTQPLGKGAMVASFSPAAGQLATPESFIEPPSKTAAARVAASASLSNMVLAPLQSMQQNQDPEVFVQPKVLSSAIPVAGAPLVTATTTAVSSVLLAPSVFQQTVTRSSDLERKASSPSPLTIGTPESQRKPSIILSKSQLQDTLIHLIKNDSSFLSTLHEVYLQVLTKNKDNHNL
Chain of UniProt Q96MX0 (Q96MX0 whole entry, looked up): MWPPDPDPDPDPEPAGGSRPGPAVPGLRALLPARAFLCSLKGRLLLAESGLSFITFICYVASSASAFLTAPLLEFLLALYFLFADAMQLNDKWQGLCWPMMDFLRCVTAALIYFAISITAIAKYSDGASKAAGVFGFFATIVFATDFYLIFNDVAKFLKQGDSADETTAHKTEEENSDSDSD
Chain of UniProt O96017 (O96017 whole entry, looked up): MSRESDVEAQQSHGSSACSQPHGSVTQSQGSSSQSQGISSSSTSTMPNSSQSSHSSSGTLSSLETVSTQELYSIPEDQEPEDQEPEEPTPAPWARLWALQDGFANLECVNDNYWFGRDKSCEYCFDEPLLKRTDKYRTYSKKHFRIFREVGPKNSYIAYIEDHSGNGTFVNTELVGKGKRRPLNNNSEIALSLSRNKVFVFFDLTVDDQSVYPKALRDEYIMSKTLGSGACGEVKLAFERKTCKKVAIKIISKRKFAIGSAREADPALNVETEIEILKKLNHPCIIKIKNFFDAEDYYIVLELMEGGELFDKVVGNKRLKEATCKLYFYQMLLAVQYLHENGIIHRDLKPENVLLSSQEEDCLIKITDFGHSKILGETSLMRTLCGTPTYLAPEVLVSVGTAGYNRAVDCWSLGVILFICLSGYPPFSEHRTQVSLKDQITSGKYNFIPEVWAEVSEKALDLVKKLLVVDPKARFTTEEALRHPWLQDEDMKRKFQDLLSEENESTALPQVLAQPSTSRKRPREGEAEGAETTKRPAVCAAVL
Chain of UniProt Q14019 (Q14019 whole entry, looked up): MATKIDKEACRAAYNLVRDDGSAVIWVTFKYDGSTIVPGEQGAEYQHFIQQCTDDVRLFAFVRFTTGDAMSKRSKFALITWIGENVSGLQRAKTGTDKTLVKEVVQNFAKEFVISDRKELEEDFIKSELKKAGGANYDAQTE
Chain of UniProt P99999 (P99999 whole entry, looked up): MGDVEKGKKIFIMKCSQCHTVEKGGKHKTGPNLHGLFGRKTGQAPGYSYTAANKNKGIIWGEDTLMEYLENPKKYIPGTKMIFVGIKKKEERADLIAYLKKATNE

Row | Target | log2 fold change (alvocidib) | log2 fold change (Tubastatin A) | log2 fold change [1] | log2 fold change (defactinib) | log2 fold change [2] | log2 fold change (encorafenib) | log2 fold change [3] | log2 fold change (alisertib) | log2 fold change [4] | log2 fold change (gefitinib)
1 | DOCK8 (UniProt Q8NF50) | 0.019 | -0.098 | 0.007 | 0.001 | -0.073 | 0.003 | 0.05 | -0.01 | 0.014 | 0.005
2 | CSNK2B (UniProt P67870) | -0.005 | -0.012 | 0.324 (active) | 0.025 | 0.053 | -0.026 | -0.006 | -0.054 | 0.052 | -0.022
3 | DCP1A (UniProt Q9NPI6) | -0.002 | 0 | 0.003 | 0.033 | 0 | 0.006 | -0.046 | -0.074 | 0.026 | 0.022
4 | CUX1 isoform 3 (UniProt P39880) | -0.03 | 0.003 | 0.055 | -0.006 | 0.005 | 0 | 0 | 0.067 | -0.042 | 0.014
5 | DNAJC1 (UniProt Q96KC8) | 0.016 | -0.053 | 0.013 | 0.06 | -0.059 | 0.056 | -0.257 | 0.038 | -0.104 | 0.041
6 | DICER1 (UniProt Q9UPY3) | -0.032 | -0.172 | 0.112 | 0.046 | -0.003 | 0.037 | 0.039 | 0.012 | -0.022 | -0.027
7 | CMTM3 (UniProt Q96MX0) | -0.007 | -0.231 | 0.04 | -0.022 | 0.061 | -0.011 | 0.064 | -0.099 | -0.036 | -0.123
8 | CHEK2 (UniProt O96017) | 0.093 | -0.007 | 0.207 (active) | 0.022 | -0.085 | -0.022 | 0.092 | 0 | -0.052 | 0.09
9 | CTPS2 (UniProt Q9NRF8) | -0.01 | 0.015 | -0.009 | 0.01 | -0.006 | 0.01 | -0.043 | -0.017 | 0.011 | 0.011
10 | CWC22 (UniProt Q9HCG8) | 0.112 | -0.035 | 0 | -0.026 | -0.036 | 0.046 | 0.093 | -0.065 | -0.058 | -0.028
11 | COTL1 (UniProt Q14019) | 0.021 | 0.004 | -0.021 | -0.04 | -0.008 | -0.033 | -0.029 | -0.009 | -0.001 | -0.002
12 | CNOT2 (UniProt Q9NZN8) | -0.003 | -0.046 | -0.002 | 0.001 | -0.027 | -0.002 | 0.013 | -0.025 | 0.008 | 0.011
13 | DCTN1 (UniProt Q14203) | 0.03 | -0.048 | 0.009 | 0.008 | -0.02 | 0.008 | 0.119 | -0.019 | 0.01 | -0.002
14 | CYCS (UniProt P99999) | -0.003 | 0.027 | 0.009 | 0.04 | 0.018 | -0.004 | -0.04 | -0.019 | -0.002 | 0.003
15 | DOCK7 (UniProt Q96N67) | 0.007 | -0.238 | 0.006 | -0.014 | -0.035 | 0.006 | 0.038 | 0.032 | 0.026 | 0.017
